# Source: the supplement of paper PMC8728848
# About 410 targets per protein were measured; listed, in parts, are those with the strongest signals and a random draw of the rest.
# B1: LecB PA14 (Pseudomonas aeruginosa) (protein)
# chain: MATQGVFTLPANTQFGVTAFANSAGTQTVNVQVNNETVATFTGQSTNNAIIGSKVLNSGGGGKVQILVSVNGRSSDLVSAQVILANELNFALVGSEDSTDNDYNDAVVVINWPLG
# Columns and labels:
# Assay in all cases: glycan array binding signal (z-score within array); higher = stronger binding
# Conditions in all cases: glycan notation: IUPAC condensed, linker removed
# [1] = biological target: Fuc(a1-2)Gal(b1-3)GalNAc(a1-3)[Fuc(a1-2)]Gal(b1-4)GlcNAc
# Method in brief: (§1)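 Glycan array data came from 3228 arrays in the Consortium for Functional Glycomics database, and only arrays with an available protein sequence were kept. Glycan names were put into IUPAC-condensed notation, and columns mapping to the same glycan were averaged. The binding signal is a within-array Z-score, averaged across arrays of one protein sequence run at different concentrations or buffers and across linkers. A negative Z-score can be read as non-binding.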
# [2] = biological target: Fuc(a1-2)Gal(b1-3)GlcNAc(b1-3)GalNAc
# Method in brief: as §1
# [3] = biological target: Fuc(a1-2)Gal(b1-3)GlcNAc(b1-3)[Neu5Ac(a2-6)Gal(b1-4)GlcNAc(b1-6)]Gal(b1-4)Glc
# Method in brief: as §1
# [4] = biological target: Fuc(a1-2)Gal(b1-3)[Fuc(a1-4)]GlcNAc
# Method in brief: as §1
# [5] = biological target: Fuc(a1-2)Gal(b1-4)GlcNAc(b1-2)Man(a1-3)[Fuc(a1-2)Gal(b1-4)GlcNAc(b1-2)Man(a1-6)]Man(b1-4)GlcNAc(b1-4)[Fuc(a1-6)]GlcNAc
# Method in brief: as §1
# [6] = biological target: Fuc(a1-2)Gal(b1-4)GlcNAc(b1-2)[Fuc(a1-2)Gal(b1-4)GlcNAc(b1-4)]Man(a1-3)[Fuc(a1-2)Gal(b1-4)GlcNAc(b1-2)Man(a1-6)]Man(b1-4)GlcNAc(b1-4)GlcNAc
# Method in brief: as §1
# [7] = biological target: Fuc(a1-2)Gal(b1-4)GlcNAc(b1-3)Gal(b1-4)GlcNAc(b1-2)Man(a1-3)[Fuc(a1-2)Gal(b1-4)GlcNAc(b1-3)Gal(b1-4)GlcNAc(b1-2)Man(a1-6)]Man(b1-4)GlcNAc(b1-4)GlcNAc
# Method in brief: as §1
# [8] = biological target: Fuc(a1-2)Gal(b1-4)GlcNAc6S
# Method in brief: as §1
# [9] = biological target: Fuc(a1-2)Gal(b1-4)[Fuc(a1-3)]GlcNAc(b1-3)Gal(b1-4)[Fuc(a1-3)]GlcNAc
# Method in brief: as §1
# [10] = biological target: Fuc(a1-2)Gal(b1-4)[Fuc(a1-3)]GlcNAc(b1-3)Gal(b1-4)[Fuc(a1-3)]GlcNAc(b1-3)Gal(b1-4)[Fuc(a1-3)]GlcNAc
# Method in brief: as §1
# [11] = biological target: Fuc(a1-2)[Gal(a1-3)]Gal
# Method in brief: as §1
# [12] = biological target: Fuc(a1-2)[Gal(a1-3)]Gal(b1-3)GlcNAc(b1-6)GalNAc
# Method in brief: as §1
# [13] = biological target: Fuc(a1-2)[Gal(a1-3)]Gal(b1-4)GlcNAc
# Method in brief: as §1
# [14] = biological target: Fuc(a1-2)[GalNAc(a1-3)]Gal(b1-3)GlcNAc(b1-6)GalNAc
# Method in brief: as §1
# [15] = biological target: Fuc(a1-2)[GalNAc(a1-3)]Gal(b1-4)GlcNAc(b1-3)Gal(b1-4)GlcNAc(b1-3)Gal(b1-4)GlcNAc
# Method in brief: as §1
# [16] = biological target: Fuc(a1-3)[Gal(b1-4)]GlcNAc(b1-3)Gal(b1-4)[Fuc(a1-3)]GlcNAc(b1-3)Gal(b1-4)[Fuc(a1-3)]GlcNAc
# Method in brief: as §1
# [17] = biological target: Fuc(a1-3)[GalNAc(b1-4)]GlcNAc
# Method in brief: as §1
# [18] = biological target: Gal(a1-3)Gal
# Method in brief: as §1
# [19] = biological target: Gal(a1-3)Gal(b1-3)[Fuc(a1-4)]GlcNAc(b1-2)Man(a1-3)[Gal(a1-3)Gal(b1-3)[Fuc(a1-4)]GlcNAc(b1-2)Man(a1-6)]Man(b1-4)GlcNAc(b1-4)GlcNAc
# Method in brief: as §1
# [20] = biological target: Gal(a1-4)Gal(b1-4)Glc
# Method in brief: as §1
# [21] = biological target: Gal(a1-4)Gal(b1-4)GlcNAc(b1-3)Gal(b1-4)Glc
# Method in brief: as §1
# [22] = biological target: Gal(b1-3)Gal(b1-4)GlcNAc
# Method in brief: as §1
# [23] = biological target: Gal(b1-3)GalNAc(a1-3)[Fuc(a1-2)]Gal(b1-4)Glc
# Method in brief: as §1
# [24] = biological target: Gal(b1-3)GlcNAc(b1-2)Man(a1-3)[Gal(b1-3)GlcNAc(b1-2)Man(a1-6)]Man(b1-4)GlcNAc(b1-4)[Fuc(a1-6)]GlcNAc
# Method in brief: as §1
# [25] = biological target: Gal(b1-3)GlcNAc(b1-2)Man(a1-3)[GlcNAc(b1-4)][Gal(b1-3)GlcNAc(b1-2)Man(a1-6)]Man(b1-4)GlcNAc(b1-4)GlcNAc
# Method in brief: as §1
# [26] = biological target: Gal(b1-4)GlcNAc(b1-2)Man
# Method in brief: as §1
# [27] = biological target: Gal(b1-4)GlcNAc(b1-2)Man(a1-3)[GlcNAc(b1-2)Man(a1-6)]Man(b1-4)GlcNAc(b1-4)GlcNAc
# Method in brief: as §1
# [28] = biological target: Gal(b1-4)GlcNAc(b1-3)Gal(b1-3)GalNAc
# Method in brief: as §1
# [29] = biological target: Gal3S6S(b1-4)GlcNAc
# Method in brief: as §1
# [30] = biological target: GalNAc(b1-4)GlcNAc(b1-3)GalNAc(b1-4)GlcNAc
# Method in brief: as §1
# [31] = biological target: GlcA(b1-3)Gal
# Method in brief: as §1
# [32] = biological target: GlcNAc(a1-4)Gal(b1-4)GlcNAc(b1-3)Gal(b1-4)Glc
# Method in brief: as §1
# [33] = biological target: GlcNAc(b1-2)Man(a1-3)[GlcNAc(b1-4)][GlcNAc(b1-2)Man(a1-6)]Man(b1-4)GlcNAc(b1-4)GlcNAc
# Method in brief: as §1
# [34] = biological target: GlcNAc(b1-2)[GlcNAc(b1-6)]Man(a1-6)[GlcNAc(b1-2)Man(a1-3)]Man(b1-4)GlcNAc(b1-4)[Fuc(a1-6)]GlcNAc
# Method in brief: as §1
# [35] = biological target: GlcNAc(b1-3)Gal(b1-4)GlcNAc(b1-3)Gal(b1-4)GlcNAc(b1-2)Man(a1-3)[GlcNAc(b1-3)Gal(b1-4)GlcNAc(b1-3)Gal(b1-4)GlcNAc(b1-2)Man(a1-6)]Man(b1-4)GlcNAc(b1-4)GlcNAc
# Method in brief: as §1
# [36] = biological target: GlcNAc(b1-3)Man
# Method in brief: as §1
# [37] = biological target: Kdn(a2-3)Gal(b1-4)GlcNAc
# Method in brief: as §1
# [38] = biological target: Man(a1-2)Man(a1-3)[Man(a1-2)Man(a1-6)]Man(a1-6)[Man(a1-2)Man(a1-2)Man(a1-3)]Man
# Method in brief: as §1
# [39] = biological target: Neu5Ac(a2-3)Gal(b1-3)GalNAc
# Method in brief: as §1
# [40] = biological target: Neu5Ac(a2-3)Gal(b1-3)[Fuc(a1-4)]GlcNAc(b1-3)Gal(b1-3)[Fuc(a1-4)]GlcNAc
# Method in brief: as §1
# [41] = biological target: Neu5Ac(a2-3)Gal(b1-3)[Neu5Ac(a2-6)]GalNAc
# Method in brief: as §1
# [42] = biological target: Neu5Ac(a2-3)Gal(b1-4)GlcNAc(b1-3)Gal(b1-4)GlcNAc(b1-3)[Neu5Ac(a2-3)Gal(b1-4)GlcNAc(b1-3)Gal(b1-4)GlcNAc(b1-6)]GalNAc
# Method in brief: as §1
# [43] = biological target: Neu5Ac(a2-3)Gal(b1-4)GlcNAc(b1-3)[Neu5Ac(a2-3)Gal(b1-4)GlcNAc(b1-6)]GalNAc
# Method in brief: as §1
# [44] = biological target: Neu5Ac(a2-3)Gal(b1-4)[Fuc(a1-3)]GlcNAc(b1-6)[Neu5Ac(a2-3)Gal(b1-3)]GalNAc
# Method in brief: as §1
# [45] = biological target: Neu5Ac(a2-3)Gal(b1-4)[Fuc(a1-3)]GlcNAc6S
# Method in brief: as §1
# [46] = biological target: Neu5Ac(a2-3)GalNAc(b1-4)GlcNAc
# Method in brief: as §1
# [47] = biological target: Neu5Ac(a2-6)Gal(b1-4)GlcNAc
# Method in brief: as §1
# [48] = biological target: Neu5Ac(a2-6)Gal(b1-4)GlcNAc(b1-2)Man(a1-3)[Neu5Ac(a2-3)Gal(b1-4)GlcNAc(b1-2)Man(a1-6)]Man(b1-4)GlcNAc(b1-4)GlcNAc
# Method in brief: as §1
binder,measurement,setting,value
B1,glycan array binding signal (z-score),[1],0.586
same,glycan array binding signal (z-score),[2],0.422
same,glycan array binding signal (z-score),[3],0.308
same,glycan array binding signal (z-score),[4],2.93
same,glycan array binding signal (z-score),[5],2.75
same,glycan array binding signal (z-score),[6],4.68
same,glycan array binding signal (z-score),[7],7.45
same,glycan array binding signal (z-score),[8],-0.469
same,glycan array binding signal (z-score),[9],10.2
same,glycan array binding signal (z-score),[10],7.29
same,glycan array binding signal (z-score),[11],-0.002
same,glycan array binding signal (z-score),[12],-0.543
same,glycan array binding signal (z-score),[13],-0.7
same,glycan array binding signal (z-score),[14],-0.191
same,glycan array binding signal (z-score),[15],-0.182
same,glycan array binding signal (z-score),[16],4.17
same,glycan array binding signal (z-score),[17],5.42
same,glycan array binding signal (z-score),[18],-0.72
same,glycan array binding signal (z-score),[19],2.54
same,glycan array binding signal (z-score),[20],-0.633
same,glycan array binding signal (z-score),[21],0.061
same,glycan array binding signal (z-score),[22],-0.517
same,glycan array binding signal (z-score),[23],-0.227
same,glycan array binding signal (z-score),[24],0.647
same,glycan array binding signal (z-score),[25],0.447
same,glycan array binding signal (z-score),[26],-0.837
same,glycan array binding signal (z-score),[27],0.016
same,glycan array binding signal (z-score),[28],-0.179
same,glycan array binding signal (z-score),[29],-0.745
same,glycan array binding signal (z-score),[30],-0.272
same,glycan array binding signal (z-score),[31],0.136
same,glycan array binding signal (z-score),[32],-0.506
same,glycan array binding signal (z-score),[33],-0.629
same,glycan array binding signal (z-score),[34],-0.125
same,glycan array binding signal (z-score),[35],0.43
same,glycan array binding signal (z-score),[36],-0.123
same,glycan array binding signal (z-score),[37],-0.618
same,glycan array binding signal (z-score),[38],5.22
same,glycan array binding signal (z-score),[39],-0.314
same,glycan array binding signal (z-score),[40],3.3
same,glycan array binding signal (z-score),[41],-0.618
same,glycan array binding signal (z-score),[42],-0.427
same,glycan array binding signal (z-score),[43],-0.521
same,glycan array binding signal (z-score),[44],-0.054
same,glycan array binding signal (z-score),[45],0.335
same,glycan array binding signal (z-score),[46],-0.298
same,glycan array binding signal (z-score),[47],-0.39
same,glycan array binding signal (z-score),[48],-0.741
